Source: PubChem BioAssay (NCI)
About 83,000 compounds went through this panel and 20% of them were active in at least one assay; those are over-represented in the sample as a whole.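 Testing used 96-well plates and a 48-hour single-concentration exposure. Example: -40 means 40% of the starting cells died.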 The source made the active and inactive calls. How the source made its calls: active means growth percent below 10; inactive means the rest.

Key:
Test in all cases: NCI-60 one-dose screen, 48 h (100 = growth as untreated, 0 = no growth, -100 = all killed)
Conditions in all cases: 10 µM unless noted
NCI-H23 lung = test system: NCI-H23 lung
NCI-H226 lung = test system: NCI-H226 lung
NCI-H322M lung = test system: NCI-H322M lung
HOP-62 NSCLC = test system: HOP-62 NSCLC
NCI-H460 lung = test system: NCI-H460 lung
HOP-92 NSCLC = test system: HOP-92 NSCLC
NCI-H522 lung = test system: NCI-H522 lung
A549/ATCC NSCLC = test system: A549/ATCC NSCLC
786-0 renal = test system: 786-0 renal
COLO 205 colon = test system: COLO 205 colon

Measured: growth

C#CCOc1ccc(C2=NN(CC3CC3)C3N=C(Cl)c4ncn(CC5CC5)c4N23)cc1OCC#C (stereo not given)
inactive: NCI-H23 lung 85.7% | NCI-H226 lung 76.4% | NCI-H322M lung 76.1% | HOP-62 NSCLC 83.8% | NCI-H460 lung 69.6% | HOP-92 NSCLC 61.7% | NCI-H522 lung 60.6% | A549/ATCC NSCLC 71.4% | 786-0 renal 93.6% | COLO 205 colon 78.9%

CC1(C)CC[C@]2(C(N)=O)CC[C@]3(C)C(=CC[C@@H]4[C@@]5(C)C/C(=C/c6ccncc6)C(=O)C(C)(C)[C@@H]5CC[C@]43C)[C@@H]2C1
active: NCI-H23 lung -34.4% [100 µM] | NCI-H226 lung -48.3% [100 µM] | NCI-H322M lung -100% [100 µM] | HOP-62 NSCLC -63.3% [100 µM] | NCI-H460 lung -48.9% [100 µM] | HOP-92 NSCLC -64.7% [100 µM] | NCI-H522 lung -67.4% [100 µM] | A549/ATCC NSCLC -54.2% [100 µM] | 786-0 renal -41.2% [100 µM] | COLO 205 colon -55.3% [100 µM]

CCCCCCCCCN(CCCCCCCCC)C(C)C(=O)c1ccc2cc(Br)c3ccccc3c2c1 (stereo not given)
inactive: NCI-H23 lung 77.6% | NCI-H226 lung 102% | NCI-H322M lung 116% | HOP-62 NSCLC 95.6% | NCI-H460 lung 110% | HOP-92 NSCLC 72.8% | NCI-H522 lung 96.5% | A549/ATCC NSCLC 86.1% | 786-0 renal 90.4% | COLO 205 colon 81.9%

N#CCCc1c[nH]c2ccccc12
inactive: NCI-H23 lung 105% | NCI-H226 lung 90.3% | NCI-H322M lung 94.1% | HOP-62 NSCLC 82% | NCI-H460 lung 97.7% | HOP-92 NSCLC 75.5% | NCI-H522 lung 94.6% | A549/ATCC NSCLC 89% | 786-0 renal 104% | COLO 205 colon 99.5%

O=C(Nc1ccc(Oc2ccc(F)cc2)c(Cl)c1)c1cccnn1
inactive: NCI-H23 lung 62.3% | NCI-H226 lung 55% | NCI-H322M lung 87.6% | HOP-62 NSCLC 84.2% | NCI-H460 lung 76.8% | HOP-92 NSCLC 66.5% | NCI-H522 lung 61.8% | A549/ATCC NSCLC 65.5% | 786-0 renal 105% | COLO 205 colon 112%

CCOC(=O)c1cc(C(=O)c2ccc(OC)c(OC)c2)n2ccc(-c3ccccn3)cc12
active: NCI-H522 lung -3.85%
inactive: NCI-H23 lung 78% | NCI-H226 lung 49.9% | NCI-H322M lung 58.7% | HOP-62 NSCLC 53.1% | NCI-H460 lung 17.9% | HOP-92 NSCLC 41.6% | A549/ATCC NSCLC 47.5% | 786-0 renal 101% | COLO 205 colon 65.5%

COCCCNc1nc(NC(=O)c2cc(OC)cc(OC)c2)cc(-c2cccnc2)n1
inactive: NCI-H23 lung 98.6% | NCI-H226 lung 96.5% | NCI-H322M lung 92.8% | HOP-62 NSCLC 91.3% | NCI-H460 lung 95.2% | HOP-92 NSCLC 52.6% | NCI-H522 lung 76.5% | A549/ATCC NSCLC 91.2% | 786-0 renal 83.3% | COLO 205 colon 109%

CCNc1cc2c(cc1Br)-c1ccccc1C2=O
inactive: NCI-H23 lung 86% | NCI-H226 lung 92.3% | NCI-H322M lung 87.9% | HOP-62 NSCLC 92.3% | NCI-H460 lung 96.8% | HOP-92 NSCLC 84.9% | NCI-H522 lung 93.6% | A549/ATCC NSCLC 96.3% | 786-0 renal 109% | COLO 205 colon 111%

CCCCCCCCCCCCCCCCCCNC(=S)N/N=C/c1ccc(OC)c(OC)c1
inactive: NCI-H23 lung 93.9% | NCI-H226 lung 99.2% | NCI-H322M lung 98.7% | HOP-62 NSCLC 98.6% | NCI-H460 lung 103% | HOP-92 NSCLC 69.4% | NCI-H522 lung 94.6% | A549/ATCC NSCLC 98.3% | 786-0 renal 102% | COLO 205 colon 104%

O=C1CC(c2ccccc2)Cc2nc3ccc(Br)cc3cc21 (stereo not given)
active: NCI-H460 lung 4.63% | NCI-H522 lung -3.56% | COLO 205 colon -36.3%
inactive: NCI-H23 lung 39.6% | NCI-H226 lung 24.1% | NCI-H322M lung 35.9% | HOP-62 NSCLC 40.4% | HOP-92 NSCLC 40.1% | A549/ATCC NSCLC 23.8% | 786-0 renal 41.2%

CCOC(CNC(=O)c1cccc([N+](=O)[O-])c1)OCC
inactive: NCI-H23 lung 85.7% | NCI-H226 lung 89.8% | NCI-H322M lung 109% | HOP-62 NSCLC 108% | NCI-H460 lung 101% | HOP-92 NSCLC 96.7% | NCI-H522 lung 64.2% | A549/ATCC NSCLC 83.7% | 786-0 renal 101% | COLO 205 colon 108%

C1=C[C@H]2O[C@@H]1c1ccc3[nH]ccc3c12
inactive: NCI-H23 lung 96% | NCI-H226 lung 101% | NCI-H322M lung 110% | HOP-62 NSCLC 96.6% | NCI-H460 lung 102% | HOP-92 NSCLC 120% | NCI-H522 lung 41.7% | A549/ATCC NSCLC 89.4% | 786-0 renal 106% | COLO 205 colon 110%

Cc1cccc(/C=C2\N=C(c3ccccc3)N(c3ccc(S(N)(=O)=O)cc3)C2=O)c1
inactive: NCI-H23 lung 90% | NCI-H226 lung 110% | NCI-H322M lung 97.5% | HOP-62 NSCLC 83.5% | NCI-H460 lung 93.2% | HOP-92 NSCLC 105% | NCI-H522 lung 82.5% | A549/ATCC NSCLC 75.7% | 786-0 renal 95.2% | COLO 205 colon 104%

CC(C)=CC/C=C(/C)[C@H]1CC[C@]2(C)[C@@H]1CC[C@@H]1[C@@]3(C)CCCNC(C)(C)[C@@H]3CC[C@]12C
active: NCI-H23 lung -61.7% [100 µM] | NCI-H226 lung -49.5% [100 µM] | NCI-H322M lung -99.4% [100 µM] | HOP-62 NSCLC -48.3% [100 µM] | NCI-H460 lung -74.2% [100 µM] | HOP-92 NSCLC -56.6% [100 µM] | NCI-H522 lung -59.3% [100 µM] | A549/ATCC NSCLC -51.8% [100 µM] | 786-0 renal -56.2% [100 µM] | COLO 205 colon -62.4% [100 µM]

CC(C)(C)c1cc(C(=O)Nc2ccc(C(=O)NCCN)cc2)cc(C(C)(C)C)c1
active: NCI-H460 lung 3.53% | COLO 205 colon -77.7%
inactive: NCI-H23 lung 85% | NCI-H226 lung 84.2% | NCI-H322M lung 58.3% | HOP-62 NSCLC 67% | HOP-92 NSCLC 26.1% | NCI-H522 lung 40.3% | A549/ATCC NSCLC 39.3% | 786-0 renal 32.2%

O=C(Nc1cccc(F)c1)c1cc(=O)[nH]c2cc(Br)ccc12
inactive: NCI-H23 lung 72.5% | NCI-H226 lung 54.7% | NCI-H322M lung 53.8% | HOP-62 NSCLC 50.9% | NCI-H460 lung 21.9% | HOP-92 NSCLC 47.4% | NCI-H522 lung 23.9% | A549/ATCC NSCLC 40.3% | 786-0 renal 69.7% | COLO 205 colon 20.4%

O=C(O)CSCc1nnc2n(Cc3ccccc3)c(=O)c3c4c(sc3n12)CCCC4
inactive: NCI-H23 lung 90.8% | NCI-H226 lung 87.2% | NCI-H322M lung 101% | HOP-62 NSCLC 139% | NCI-H460 lung 111% | HOP-92 NSCLC 74.5% | NCI-H522 lung 63.7% | A549/ATCC NSCLC 93.7% | 786-0 renal 132% | COLO 205 colon 88.2%

Cn1cc(-c2noc(-c3cn(C)c4ncc(F)cc34)n2)c2cc(Br)ccc21
inactive: NCI-H23 lung 79.9% | NCI-H226 lung 98.7% | NCI-H322M lung 53.7% | HOP-62 NSCLC 67.8% | NCI-H460 lung 22.8% | HOP-92 NSCLC 81.1% | NCI-H522 lung 74.8% | A549/ATCC NSCLC 45.2% | 786-0 renal 49.4% | COLO 205 colon 77.9%

O=C(N/N=C1\c2ccccc2-c2cccc(C(=O)O)c21)c1ccc(O)cc1
inactive: NCI-H23 lung 98.2% | NCI-H226 lung 89.6% | NCI-H322M lung 86.4% | HOP-62 NSCLC 93.8% | NCI-H460 lung 96.6% | HOP-92 NSCLC 78.6% | NCI-H522 lung 86.5% | A549/ATCC NSCLC 95.8% | 786-0 renal 97.5% | COLO 205 colon 107%

O=C1COCCN1c1ccc(NCc2cn(Cc3ccccc3)c3ccccc23)cc1
active: NCI-H226 lung -40.1%
inactive: NCI-H23 lung 93.7% | NCI-H322M lung 86.1% | HOP-62 NSCLC 90.7% | NCI-H460 lung 31.9% | HOP-92 NSCLC 69.5% | NCI-H522 lung 94.1% | A549/ATCC NSCLC 81.4% | 786-0 renal 95.3% | COLO 205 colon 28.8%

CCOC(=O)c1nn(C2CCCCO2)c2ccc(NC(=O)Cn3nnc4ccccc43)cc12 (stereo not given)
inactive: NCI-H23 lung 102% | NCI-H226 lung 109% | NCI-H322M lung 96.9% | HOP-62 NSCLC 98.8% | NCI-H460 lung 100% | HOP-92 NSCLC 111% | NCI-H522 lung 102% | A549/ATCC NSCLC 102% | 786-0 renal 90.9% | COLO 205 colon 120%

COc1cc(-c2nc(SCCC(C)C)nc(Nc3ccc(S(N)(=O)=O)cc3)c2C#N)cc(OC)c1OC
active: HOP-92 NSCLC 2.39%
inactive: NCI-H23 lung 51.2% | NCI-H226 lung 44% | NCI-H322M lung 72.7% | HOP-62 NSCLC 33.5% | NCI-H460 lung 19.7% | NCI-H522 lung 45% | A549/ATCC NSCLC 26.4% | 786-0 renal 31.4% | COLO 205 colon 29.8%

O=C(CSc1nc2ccc([N+](=O)[O-])cc2[nH]1)Nc1ccc(F)c(Cl)c1
active: NCI-H23 lung -7.69% | NCI-H226 lung 7.74% | HOP-92 NSCLC -36.9% | NCI-H522 lung -3.92%
inactive: NCI-H322M lung 37.1% | HOP-62 NSCLC 35% | NCI-H460 lung 11.1% | A549/ATCC NSCLC 23.4% | 786-0 renal 21.9% | COLO 205 colon 24.7%

CCN1c2ccccc2C(Cl)(c2ccc(N(C)C)cc2)c2ccccc21
inactive: NCI-H23 lung 33.8% | NCI-H226 lung 88.2% | NCI-H322M lung 116% | HOP-62 NSCLC 73.6% | NCI-H460 lung 66% | HOP-92 NSCLC 59.6% | NCI-H522 lung 64.2% | A549/ATCC NSCLC 82.9% | 786-0 renal 75.8% | COLO 205 colon 75.5%

CCN(CCNc1ccc(C)c2sc3cc(Cl)ccc3c(=O)c12)CC(C)O (stereo not given)
inactive: NCI-H23 lung 92.9% | NCI-H226 lung 134% | NCI-H322M lung 95.9% | HOP-62 NSCLC 76% | HOP-92 NSCLC 29.8% | NCI-H522 lung 28.3% | A549/ATCC NSCLC 34.7% | 786-0 renal 41.9%
active: NCI-H460 lung 3.16% | COLO 205 colon -34%

CC(C)OC(=O)Nc1cc(F)ccc1F
inactive: NCI-H23 lung 92.9% | NCI-H226 lung 90.9% | NCI-H322M lung 90.8% | HOP-62 NSCLC 101% | NCI-H460 lung 106% | HOP-92 NSCLC 99.6% | NCI-H522 lung 99.8% | A549/ATCC NSCLC 99.7% | 786-0 renal 103% | COLO 205 colon 105%
